The campaign covered roughly 5,500 compounds. About 2,000 (36%) were called active. Roughly 18% stayed inconclusive and do not appear here. No stated cut-off is given here; in the data, active means normalized growth mostly below about 0.91 (no sharp cut-off); inconclusive means no clear call, values can overlap the other calls; inactive means mostly above about 0.92. This is one part of the list.
Experiment: chemical genetic growth profiling, strain panel (AID 1159580);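 further: tested at 20 µM; growth read once vehicle control cultures reached saturation at 30 °C; 1 = growth at the plate median or of vehicle wells; lower values mean less growth of the strain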
Conditions: S. cerevisiae deletion strains, growth OD

Measured: normalized growth

CO/N=C1/CN(c2nc3c(cc2F)c(=O)c(C(=O)O)cn3C2CC2)CC1CN (centres undefined)
inactive: locus YAL021C, strain ccr4, active compounds read low 1 | locus YAL026C, strain drs2, active compounds read low 1.02 | locus YAL030W, strain snc1, active compounds read low 0.992 | locus YBL061C, strain skt5, active compounds read low 0.99 | locus YBR009C, strain hhf1, active compounds read low 0.953 | locus YBR023C, strain chs3, active compounds read low 1.02 | locus YBR171W, strain sec66, active compounds read low 1.02 | locus YBR231C, strain swc5, active compounds read low 0.998 | locus YBR279W, strain paf1, active compounds read low 1.02 | locus YCL011C, strain gbp2, active compounds read low 1.01 | locus YCL016C, strain dcc1, active compounds read low 0.973 | locus YCL069W, strain vba3, active compounds read low 1.02 | locus YCR088W, strain abp1, active compounds read low 1.02 | locus YDL005C, strain med2, active compounds read low 1.04 | locus YDL040C, strain nat1, active compounds read low 1 | locus YDR001C, strain nth1, active compounds read low 1.02 | locus YDR069C, strain doa4, active compounds read low 0.979 | locus YDR137W, strain rgp1, active compounds read low 1.07 | locus YDR159W, strain sac3, active compounds read low 0.975 | locus YDR195W, strain ref2 0.979 | locus YDR297W, strain sur2, active compounds read low 1 | locus YDR334W, strain swr1, active compounds read low 1.02 | locus YDR335W, strain msn5, active compounds read low 1.01 | locus YDR392W, strain spt3, active compounds read low 0.937 | locus YEL003W, strain gim4, active compounds read low 1.03 | locus YEL037C, strain rad23, active compounds read low 1.02 | locus YEL061C, strain CIN8 (second series), active compounds read low 1.01 | locus YER015W, strain faa2, active compounds read low 1.01 | locus YER016W, strain bim1, active compounds read low 1.04 | locus YER111C, strain swi4, active compounds read low 1.03 | locus YER155C, strain BEM2 (second series), active compounds read low 0.977 | locus YFR010W, strain ubp6, active compounds read low 0.982 | locus YGL167C, strain pmr1, active compounds read low 1.01 | locus YGL173C, strain kem1, active compounds read low 0.987 | locus YGL227W, strain vid30, active compounds read low 1.01 | locus YGL240W, strain doc1, active compounds read low 0.967 | locus YGL253W, strain hxk2, active compounds read low 1.02 | locus YHR013C, strain ard1, active compounds read low 1.02 | locus YHR027C, strain rpn1, active compounds read low 1 | locus YHR030C, strain SLT2, active compounds read low 0.983 | locus YHR079C, strain IRE1, active compounds read low 0.949 | locus YHR142W, strain chs7, active compounds read low 1.02 | locus YJL092W, strain hpr5, active compounds read low 0.973 | locus YJL095W, strain BCK1 (second series), active compounds read low 0.992 | locus YJL095W, strain BCK1, active compounds read low 0.98 | locus YJL115W, strain asf1, active compounds read low 0.956 | locus YJL129C, strain trk1, active compounds read low 0.997 | locus YJL154C, strain vps35, active compounds read low 1.02 | locus YJL164C, strain tpk1, active compounds read low 0.985 | locus YJL166W, strain qcr8, active compounds read low 0.998 | locus YJL187C, strain SWE1, active compounds read low 0.998 | locus YJR066W, strain TOR1, active compounds read low 0.949 | locus YKL160W, strain elf1, active compounds read low 1.02 | locus YKR026C, strain gcn3, active compounds read low 1.01 | locus YKR091W, strain srl3, active compounds read low 1.01 | locus YLL001W, strain dnm1, active compounds read low 0.98 | locus YLL026W, active compounds read low 1.01 | locus YLL041C, strain sdh2, active compounds read low 1.02 | locus YLR027C, strain aat2, active compounds read low 1.01 | locus YLR113W, strain HOG1, active compounds read low 0.999 | locus YLR221C, strain rsa3, active compounds read low 0.98 | locus YLR258W, strain gsy2, active compounds read low 1.02 | locus YLR262C, strain YPT6 (second series), active compounds read low 0.978 | locus YLR342W, strain FKS1, active compounds read low 0.958 | locus YLR357W, strain rsc2, active compounds read low 0.981 | locus YLR370C, strain arc18, active compounds read low 1.02 | locus YLR384C, strain iki3, active compounds read low 1.01 | locus YML120C, strain ndi1, active compounds read low 0.998 | locus YMR125W, strain sto1, active compounds read low 1.02 | locus YMR129W, active compounds read low 1.01 | locus YMR205C, strain PFK2, active compounds read low 1.01 | locus YMR231W, strain pep5, active compounds read low 1.01 | locus YNL071W, strain lat1, active compounds read low 1.02 | locus YNL183C, strain NPR1, active compounds read low 0.903 | locus YNL209W, strain ssb2, active compounds read low 1.01 | locus YNL248C, strain rpa49, active compounds read low 1.02 | locus YNL322C, strain KRE1 (second series), active compounds read low 1.03 | locus YNR049C, strain mso1, active compounds read low 1.01 | locus YOR001W, strain rrp6, active compounds read low 1.01 | locus YOR070C, strain gyp1, active compounds read low 1 | locus YOR080W, strain dia2, active compounds read low 0.974 | locus YOR083W, strain WHI5, active compounds read low 0.987 | locus YOR106W, strain vam3, active compounds read low 0.993 | locus YOR231W, strain MKK1, active compounds read low 0.989 | locus YOR265W, strain rbl2, active compounds read low 1.01 | locus YOR270C, strain vph1, active compounds read low 1.03 | locus YOR290C, strain snf2, active compounds read low 1.03 | locus YPL051W, strain arl3, active compounds read low 1 | locus YPL078C, strain atp4, active compounds read low 1.04 | locus YPL106C, strain sse1, active compounds read low 1.01 | locus YPL240C, strain hsp82, active compounds read low 1.02 | locus YPL256C, strain CLN2, active compounds read low 1
active: locus YLR320W, strain mms22, active compounds read low 0.707 | locus YMR058W, strain fet3, active compounds read low 0.816
